Laboratory results as given in paper PMC11006913.
Changes are numbered by the printed parent chain.

Columns and labels:
Assay in all cases: PBM; 200 nM protein, PBS
Details in all cases: dsDNA, one strand shown
HOXB4 [1] = target: HOXB4 (Homo sapiens, UniProt P17483 148-234)
VENTX [2] = target: T1, VENTX (Homo sapiens, UniProt O95231 78-163, R121Q)
T1 sequence: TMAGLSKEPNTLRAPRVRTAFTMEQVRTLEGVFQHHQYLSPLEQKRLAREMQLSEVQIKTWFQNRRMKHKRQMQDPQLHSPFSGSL

HOXB4 [3] = target: HOXB4 (Homo sapiens, UniProt P17483 148-234, V174I)
HOXB4 (Homo sapiens, UniProt P17483 148-234, V174I), sequence (P17483 148-234 V174I): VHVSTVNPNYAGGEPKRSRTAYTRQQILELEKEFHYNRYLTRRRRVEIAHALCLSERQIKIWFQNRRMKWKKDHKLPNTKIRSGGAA

HOXA4 [4] = target: HOXA4 (Homo sapiens, UniProt Q00056 201-287, W262R)
HOXA4 (Homo sapiens, UniProt Q00056 201-287, W262R), sequence (Q00056 201-287 W262R): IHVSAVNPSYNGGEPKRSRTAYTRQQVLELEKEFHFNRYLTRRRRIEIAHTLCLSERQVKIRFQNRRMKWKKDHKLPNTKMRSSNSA

VENTX [5] = target: T2, VENTX (Homo sapiens, UniProt O95231 78-163)
T2 sequence: T1 sequence with Q44R

VENTX [6] = target: T3, VENTX (Homo sapiens, UniProt O95231 78-163, Y115F)
T3 sequence: T1 sequence with Y38F, Q44R

HOXA2 [7] = target: HOXA2 (Homo sapiens, UniProt O43364 129-215, R185T)
HOXA2 (Homo sapiens, UniProt O43364 129-215, R185T), sequence (O43364 129-215 R185T): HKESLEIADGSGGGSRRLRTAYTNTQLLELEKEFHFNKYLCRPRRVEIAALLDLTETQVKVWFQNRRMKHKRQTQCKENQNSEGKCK

HOXA4 [8] = target: HOXA4 (Homo sapiens, UniProt Q00056 201-287, R217L)
HOXA4 (Homo sapiens, UniProt Q00056 201-287, R217L), sequence (Q00056 201-287 R217L): as the sequence (Q00056 201-287 W262R) above, with R17L, R62W counted along it

HOXA2 [9] = target: HOXA2 (Homo sapiens, UniProt O43364 129-215, R185K)
HOXA2 (Homo sapiens, UniProt O43364 129-215, R185K), sequence (O43364 129-215 R185K): as the sequence (O43364 129-215 R185T) above, with T57K counted along it

HOXA4 [10] = target: HOXA4 (Homo sapiens, UniProt Q00056 201-287)
HOXA4 (Homo sapiens, UniProt Q00056 201-287), sequence (Q00056 201-287): as the sequence (Q00056 201-287 W262R) above, with R62W counted along it

VAX1 [11] = target: VAX1 (Homo sapiens, UniProt Q5SQQ9 86-172)
VAX1 (Homo sapiens, UniProt Q5SQQ9 86-172), sequence (Q5SQQ9 86-172): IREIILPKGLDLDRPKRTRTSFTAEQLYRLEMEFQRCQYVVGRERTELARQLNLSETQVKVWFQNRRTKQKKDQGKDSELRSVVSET

VAX1 [12] = target: VAX1 (Homo sapiens, UniProt Q5SQQ9 86-172, T142I)
VAX1 (Homo sapiens, UniProt Q5SQQ9 86-172, T142I), sequence (Q5SQQ9 86-172 T142I): as the sequence (Q5SQQ9 86-172) above, with T57I counted along it

HOXA2 [13] = target: HOXA2 (Homo sapiens, UniProt O43364 129-215, Y150S)
HOXA2 (Homo sapiens, UniProt O43364 129-215, Y150S), sequence (O43364 129-215 Y150S): as the sequence (O43364 129-215 R185T) above, with Y22S, T57R counted along it

HOXA4 [14] = target: HOXA4 (Homo sapiens, UniProt Q00056 201-287, W262F)
HOXA4 (Homo sapiens, UniProt Q00056 201-287, W262F), sequence (Q00056 201-287 W262F): as the sequence (Q00056 201-287 W262R) above, with R62F counted along it

HOXA2 [15] = target: HOXA2 (Homo sapiens, UniProt O43364 129-215)
HOXA2 (Homo sapiens, UniProt O43364 129-215), sequence (O43364 129-215): as the sequence (O43364 129-215 R185T) above, with T57R counted along it

VAX1 [16] = target: VAX1 (Homo sapiens, UniProt Q5SQQ9 86-172, K157R)
VAX1 (Homo sapiens, UniProt Q5SQQ9 86-172, K157R), sequence (Q5SQQ9 86-172 K157R): as the sequence (Q5SQQ9 86-172) above, with K72R counted along it

HOXB9 = HOXB9 (Homo sapiens, UniProt P17482 171-250, T197M)
HOXB9, sequence (P17482 171-250 T197M): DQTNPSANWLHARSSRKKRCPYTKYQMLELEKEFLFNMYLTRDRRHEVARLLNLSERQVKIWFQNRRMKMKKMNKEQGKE

HOXB4 (Homo sapiens, UniProt P17483 148-234), sequence (P17483 148-234): as the sequence (P17483 148-234 V174I) above, with I27V counted along it

Row | Sequence | binding signal (HOXB4 [1]) | binding signal (VENTX [2]) | binding signal (HOXB4 [3]) | binding signal (HOXA4 [4]) | binding signal (VENTX [5]) | binding signal (VENTX [6]) | binding signal (HOXA2 [7]) | binding signal (HOXA4 [8]) | binding signal (HOXA2 [9]) | binding signal (HOXA4 [10]) | binding signal (VAX1 [11]) | binding signal (VAX1 [12]) | binding signal (HOXA2 [13]) | binding signal (HOXA4 [14]) | binding signal (HOXA2 [15]) | binding signal (VAX1 [16]) | binding signal (HOXB9)
1 | GCTCGTTA | 11.4 upbm affinity estimate (log intensity, higher = more binding, comparable within an allelic series) | 10.1 upbm affinity estimate (log intensity, higher = more binding, comparable within an allelic series) | 11.6 upbm affinity estimate (log intensity, higher = more binding, comparable within an allelic series) | – | – | – | – | – | – | – | – | – | – | – | – | – | –
2 | GCGCAGCC | 7.53 upbm affinity estimate (log intensity, higher = more binding, comparable within an allelic series) | – | 7.57 upbm affinity estimate (log intensity, higher = more binding, comparable within an allelic series) | – | – | – | – | – | – | – | – | – | – | – | – | – | –
3 | GCTAATGA | 13.3 upbm affinity estimate (log intensity, higher = more binding, comparable within an allelic series) | 11.9 upbm affinity estimate (log intensity, higher = more binding, comparable within an allelic series) | 14 upbm affinity estimate (log intensity, higher = more binding, comparable within an allelic series) | 10.5 upbm affinity estimate (log intensity, higher = more binding, comparable within an allelic series) | 12.5 upbm affinity estimate (log intensity, higher = more binding, comparable within an allelic series) | 11.9 upbm affinity estimate (log intensity, higher = more binding, comparable within an allelic series) | 13.1 upbm affinity estimate (log intensity, higher = more binding, comparable within an allelic series) | 12.1 upbm affinity estimate (log intensity, higher = more binding, comparable within an allelic series) | 13.6 upbm affinity estimate (log intensity, higher = more binding, comparable within an allelic series) | 13.9 upbm affinity estimate (log intensity, higher = more binding, comparable within an allelic series) | 13.5 upbm affinity estimate (log intensity, higher = more binding, comparable within an allelic series) | 13.3 upbm affinity estimate (log intensity, higher = more binding, comparable within an allelic series) | 10.8 upbm affinity estimate (log intensity, higher = more binding, comparable within an allelic series) | 11.9 upbm affinity estimate (log intensity, higher = more binding, comparable within an allelic series) | 12.8 upbm affinity estimate (log intensity, higher = more binding, comparable within an allelic series) | 13.4 upbm affinity estimate (log intensity, higher = more binding, comparable within an allelic series) | –
4 | AGTCATTA | 13.1 upbm affinity estimate (log intensity, higher = more binding, comparable within an allelic series) | 11.7 upbm affinity estimate (log intensity, higher = more binding, comparable within an allelic series) | 13.7 upbm affinity estimate (log intensity, higher = more binding, comparable within an allelic series) | 10.6 upbm affinity estimate (log intensity, higher = more binding, comparable within an allelic series) | – | 11.7 upbm affinity estimate (log intensity, higher = more binding, comparable within an allelic series) | 12.9 upbm affinity estimate (log intensity, higher = more binding, comparable within an allelic series) | 12.5 upbm affinity estimate (log intensity, higher = more binding, comparable within an allelic series) | 13.5 upbm affinity estimate (log intensity, higher = more binding, comparable within an allelic series) | 13.9 upbm affinity estimate (log intensity, higher = more binding, comparable within an allelic series) | 13.1 upbm affinity estimate (log intensity, higher = more binding, comparable within an allelic series) | 13 upbm affinity estimate (log intensity, higher = more binding, comparable within an allelic series) | 10.9 upbm affinity estimate (log intensity, higher = more binding, comparable within an allelic series) | 12 upbm affinity estimate (log intensity, higher = more binding, comparable within an allelic series) | 12.7 upbm affinity estimate (log intensity, higher = more binding, comparable within an allelic series) | 12.9 upbm affinity estimate (log intensity, higher = more binding, comparable within an allelic series) | –
5 | ACTAATGG | 12.9 upbm affinity estimate (log intensity, higher = more binding, comparable within an allelic series) | 12.2 upbm affinity estimate (log intensity, higher = more binding, comparable within an allelic series) | 13.5 upbm affinity estimate (log intensity, higher = more binding, comparable within an allelic series) | 10.5 upbm affinity estimate (log intensity, higher = more binding, comparable within an allelic series) | 12.8 upbm affinity estimate (log intensity, higher = more binding, comparable within an allelic series) | 11.9 upbm affinity estimate (log intensity, higher = more binding, comparable within an allelic series) | 12.2 upbm affinity estimate (log intensity, higher = more binding, comparable within an allelic series) | 11.5 upbm affinity estimate (log intensity, higher = more binding, comparable within an allelic series) | 13 upbm affinity estimate (log intensity, higher = more binding, comparable within an allelic series) | 13.5 upbm affinity estimate (log intensity, higher = more binding, comparable within an allelic series) | 12.7 upbm affinity estimate (log intensity, higher = more binding, comparable within an allelic series) | 12.1 upbm affinity estimate (log intensity, higher = more binding, comparable within an allelic series) | 10.8 upbm affinity estimate (log intensity, higher = more binding, comparable within an allelic series) | 11.3 upbm affinity estimate (log intensity, higher = more binding, comparable within an allelic series) | 12.1 upbm affinity estimate (log intensity, higher = more binding, comparable within an allelic series) | 12.3 upbm affinity estimate (log intensity, higher = more binding, comparable within an allelic series) | –
6 | CTAATGAG | 13 upbm affinity estimate (log intensity, higher = more binding, comparable within an allelic series) | 11.9 upbm affinity estimate (log intensity, higher = more binding, comparable within an allelic series) | 13.6 upbm affinity estimate (log intensity, higher = more binding, comparable within an allelic series) | 10.5 upbm affinity estimate (log intensity, higher = more binding, comparable within an allelic series) | 12.6 upbm affinity estimate (log intensity, higher = more binding, comparable within an allelic series) | 12 upbm affinity estimate (log intensity, higher = more binding, comparable within an allelic series) | 13.3 upbm affinity estimate (log intensity, higher = more binding, comparable within an allelic series) | 11.8 upbm affinity estimate (log intensity, higher = more binding, comparable within an allelic series) | 13.6 upbm affinity estimate (log intensity, higher = more binding, comparable within an allelic series) | 13.8 upbm affinity estimate (log intensity, higher = more binding, comparable within an allelic series) | 13.6 upbm affinity estimate (log intensity, higher = more binding, comparable within an allelic series) | 13.3 upbm affinity estimate (log intensity, higher = more binding, comparable within an allelic series) | 10.6 upbm affinity estimate (log intensity, higher = more binding, comparable within an allelic series) | 11.6 upbm affinity estimate (log intensity, higher = more binding, comparable within an allelic series) | 12.8 upbm affinity estimate (log intensity, higher = more binding, comparable within an allelic series) | 13.4 upbm affinity estimate (log intensity, higher = more binding, comparable within an allelic series) | –
7 | CCTGACCC | 7.93 upbm affinity estimate (log intensity, higher = more binding, comparable within an allelic series) | – | 7.87 upbm affinity estimate (log intensity, higher = more binding, comparable within an allelic series) | – | – | – | – | – | – | – | – | – | – | – | – | – | 8.77 upbm affinity estimate (log intensity, higher = more binding, comparable within an allelic series)
8 | ATTAATCG | 13 upbm affinity estimate (log intensity, higher = more binding, comparable within an allelic series) | 11.6 upbm affinity estimate (log intensity, higher = more binding, comparable within an allelic series) | 13.7 upbm affinity estimate (log intensity, higher = more binding, comparable within an allelic series) | 10.5 upbm affinity estimate (log intensity, higher = more binding, comparable within an allelic series) | 12.5 upbm affinity estimate (log intensity, higher = more binding, comparable within an allelic series) | 11.4 upbm affinity estimate (log intensity, higher = more binding, comparable within an allelic series) | – | 11.9 upbm affinity estimate (log intensity, higher = more binding, comparable within an allelic series) | – | 13.6 upbm affinity estimate (log intensity, higher = more binding, comparable within an allelic series) | – | – | – | 11.2 upbm affinity estimate (log intensity, higher = more binding, comparable within an allelic series) | – | – | –
9 | GTTAATGA | 13.3 upbm affinity estimate (log intensity, higher = more binding, comparable within an allelic series) | 11.9 upbm affinity estimate (log intensity, higher = more binding, comparable within an allelic series) | 14 upbm affinity estimate (log intensity, higher = more binding, comparable within an allelic series) | 10.7 upbm affinity estimate (log intensity, higher = more binding, comparable within an allelic series) | 12.6 upbm affinity estimate (log intensity, higher = more binding, comparable within an allelic series) | 11.9 upbm affinity estimate (log intensity, higher = more binding, comparable within an allelic series) | 13.1 upbm affinity estimate (log intensity, higher = more binding, comparable within an allelic series) | 12.7 upbm affinity estimate (log intensity, higher = more binding, comparable within an allelic series) | 13.5 upbm affinity estimate (log intensity, higher = more binding, comparable within an allelic series) | 14.1 upbm affinity estimate (log intensity, higher = more binding, comparable within an allelic series) | 13.5 upbm affinity estimate (log intensity, higher = more binding, comparable within an allelic series) | 13.4 upbm affinity estimate (log intensity, higher = more binding, comparable within an allelic series) | 10.9 upbm affinity estimate (log intensity, higher = more binding, comparable within an allelic series) | 12.3 upbm affinity estimate (log intensity, higher = more binding, comparable within an allelic series) | 12.8 upbm affinity estimate (log intensity, higher = more binding, comparable within an allelic series) | 13.3 upbm affinity estimate (log intensity, higher = more binding, comparable within an allelic series) | –
10 | TATTAATA | 12.7 upbm affinity estimate (log intensity, higher = more binding, comparable within an allelic series) | – | 13.3 upbm affinity estimate (log intensity, higher = more binding, comparable within an allelic series) | – | – | – | – | – | – | – | – | – | – | – | – | – | 10.1 upbm affinity estimate (log intensity, higher = more binding, comparable within an allelic series)
